In the library only some 1.7% were active in any assay of this set; here they are far more common.
SSB-PriA inh: blocks PriA binding to SSB C-terminal tail; AlphaScreen SSBct-PriA binding, biotinylated peptide; inhibition, % at 33 µM; hit rate 0.6% among 430,000; AID 1272365; in the data active = inhibition mostly above about 37%, no sharp cut-off; inactive = mostly below about 20%;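 also: plate controls were negative control peptide for no effect and reference peptide for full effect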
PrPC surface inh: reduces human prion protein on the cell surface; inhibition, % at 13.8 µM; P04156; AID 720596; hit rate 0.43% among 370,000; cell surface PrPC, TR-FRET read-out; in the data active = inhibition above about 24%; also: 0% = median of the test wells and 100% = reference compound wells
PfHsp40 rescue: rescue of PfHsp40-mediated yeast toxicity; S. cerevisiae expressing PfHsp40, growth rescue, ATP luminescence; growth rescue, % at 12.5 µM; hit rate 0.68% among 340,000; AID 504582; in the data active = growth rescue above about 28%, passing the limit was not always enough; inconclusive = no clear call, values can overlap the other calls;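 also: yeast W303a lacking pdr1 and pdr3 grown in galactose medium; growth measured after three days at 30 °C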
Yp Topo-I inh: inhibitors of Yersinia pestis topoisomerase I | Y. pestis Topo-I cleavage product accumulation, plate reader | activity, % at 10 µM | hit rate 0.064% among 360,000; in the data active = activity above about 50%, passing the limit was not always enough; inconclusive = no clear call, values can overlap the other calls
PrP UTR inh: inhibition of PrP 5' UTR reporter expression. cell-based PrP 5' UTR mRNA reporter, plate reader. inhibition, % (test concentration not listed). hit rate 0.35% among 340,000. AID 488862; in the data active = inhibition above about 52%; also: 0 = median of the neutral control wells
BJeLR viability: kills HRASV12-expressing BJeLR cells; inhibition, % (test concentration not listed); AID 1554; hit rate 0.17% among 300,000; BJeLR (HRASV12) viability, CellTiter-Glo ATP luminescence, 48 h; in the data active = inhibition above about 50%; inconclusive = no clear call, values can overlap the other calls
PrPC confirm: cell surface PrPC inhibition, TR-FRET confirmation; shares compounds with PrPC surface inh; cell surface PrPC level; inhibition, % at 13.8 µM; hit rate 65% among 1,500; AID 743200; in the data active = inhibition above about 25%
LD9 tox: LD9 cell cytotoxicity, PrPc inhibitor counter-screen; hit rate 29% among 1,500; LD9 cells cytotoxicity, luminescence viability; inhibition, % at 13.8 µM; shares compounds with PrPC surface inh; in the data active = inhibition above about 9.5%
The depositor's hits bear a star; i = inactive; ? = inconclusive; nt = no result shown.

SMILES	SSB-PriA inh	PrPC surface inh	PfHsp40 rescue	Yp Topo-I inh	PrP UTR inh	BJeLR viability	PrPC confirm	LD9 tox
O=C1CCC(=O)N1C1CN(S(=O)(=O)c2cccc3cccnc23)C1	-5	nt	nt	nt	nt	nt	nt	nt
COC(=O)Nc1ccc(S(=O)(=O)N2c3ccccc3CCC2C)cc1 (stereo not given)	-5	28*	1	-4	-40	24	8	4
COc1ccc(-n2nnnc2CNC(=O)C2CC(=O)N(c3ccc(F)cc3)C2)cc1 (stereo not given)	nt	31*	nt	-8	nt	nt	3	-3
Cc1ccc(CN2CCCCC(NC(=O)c3ccc(COc4ccccc4)cc3)C2=O)cc1 (stereo not given)	nt	25*	nt	nt	nt	nt	19	1
CCCOc1ccc(C(=O)C(c2ccccc2)N2CCOCC2)cc1 (stereo not given)	-20	4	1	25	-22	0	nt	nt
O=S(c1ccc2ccccc2c1)c1cnns1 (stereo not given)	-1	34*	-1	-3	3	nt	6	76*
CCOC(=O)NC(=O)CSc1ccc2ccccc2n1	-13	49*	0	11	-18	-4	49*	-9
Cc1ccc(Cc2nc(-c3ccncc3)no2)cc1	-3	72*	2	7	-26	4	5	2
CC(C)C[C@H](NC(=O)c1[nH]cnc1C(=O)N[C@H](C)c1ccccc1)C(=O)OC(C)(C)C	4	27*	9	31	-9	4	24	-2
CCCc1nnsc1C(=O)NCC#CCN(C)Cc1ccccc1	-3	nt	nt	nt	nt	nt	nt	nt
CN1CCN(C(=S)NC(=O)/C=C/c2ccccc2Cl)CC1	-6	8	1	-9	-22	2	nt	nt
CC(=O)NC(c1ccc(Cl)cc1Cl)c1ccc2cccnc2c1O (stereo not given)	65	32*	445*	3	22	46	35*	31*
CC1CCc2cc(F)cc3c(O)c(C(=O)NCC4CCCO4)c(=O)n1c23 (stereo not given)	-7	31*	?	-1	-15	-8	40*	-5
C=CCn1cc(/C=N/Nc2nc3ccccc3[nH]2)c2ccccc21	nt	27*	0	-21	-55	4	24	14*
O=C(O)CSc1cc(-c2ccccc2)ncn1	-28	nt	nt	nt	nt	nt	nt	nt
Cc1cc(SC(C)C(=O)O)nc2ccccc12 (stereo not given)	-8	46*	0	3	-22	4	76*	-6
COCCCNC(=S)N/N=C/c1ccccc1O	nt	3	-1	0	-34	-12	nt	nt
N#CC(C#N)=C1C=CC=CN1/C(=C\c1ccco1)C(=O)c1ccccc1	-1	74*	0	-5	-19	nt	67*	79*
c1csc(CNc2nc(NCC3CCCCC3)c3sccc3n2)c1	nt	26*	nt	10	nt	nt	26*	14*
O=C(O)CN1C(=O)S/C(=C\c2ccccc2[N+](=O)[O-])C1=O	5	nt	nt	nt	nt	nt	nt	nt
O=C(Nc1ccc(F)cc1)c1nc(S(=O)(=O)Cc2ccccc2)ncc1Cl	4	66*	1	4	-7	36	64*	94*
CC1CN(C(=O)CCc2cc(C(C)(C)C)c(O)c(C(C)(C)C)c2)CC(C)O1 (stereo not given)	1	26*	-1	14	-11	3	29*	18*
O=C1c2ccccc2-c2cccnc21	5	2	0	4	-32	-2	nt	nt
COc1ccc(NC(=O)CS(=O)(=O)c2ccc(C)cc2)c(OC)c1	-8	4	0	2	-11	-4	nt	nt
CCOc1ccc2nc(NC(=O)Cc3csc(NC(=O)c4ccco4)n3)sc2c1	-7	nt	nt	nt	nt	nt	nt	nt
CC(Oc1cccc(Cl)c1)C(=O)Nc1ccccc1N1CCCCC1 (stereo not given)	-29	-1	0	34	-11	4	nt	nt
Cc1ncc(CO)c(C=NNC(=O)c2cc3c(s2)CCCC3)c1O	7	nt	nt	nt	nt	nt	nt	nt
CC(C)CS(=O)(=O)C1CN(C(=O)Cn2ccc3ccccc32)C1	-3	nt	nt	nt	nt	nt	nt	nt
NC(c1csc(Nc2ncccn2)n1)c1ccccc1Cl (stereo not given)	nt	33*	nt	1	nt	nt	19	-8
O=C(CN1C(=O)CCC1=O)N1CCN(C(=O)C2CC2c2ccc(F)cc2)CC1 (stereo not given)	-18	nt	nt	nt	nt	nt	nt	nt
